In PubChem BioAssay (NCATS):
Results filed as inconclusive are left out. Entries that show only a call come without a potency. Calls of active or inactive are those of the source. The call rests on the fitted dose curve; in most records, active means well fitted curve in the direction sought with a large enough effect; inconclusive means small, poorly fitted or top-dose-only effect, or another doubt; inactive means no such curve, though single readings can be large; an effect the other way counts as inactive or inconclusive.

system: not listed separately; assay: qHTS to identify inhibitors of the type 1 interferon - major histocompatibility complex class I in skeletal muscle: primary screen against the NCATS Mechanism Interrogation Plate v5.0 (MIPE) Libary (AID 1347411); details: iHSKM cells + IFN-b, HiBiT-tagged MHC-I luminescence, 24 h; series mostly up to 45.8 µM; further: nearly all actives have a fitted effect of over 65% in size; further: potency means the concentration at half of the fitted maximal effect
In short: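 Cells were genome-edited human myoblasts carrying a HiBit tag on endogenous HLA-B. They were treated with IFN-beta (4.0 ng/ml) and titrated compounds (top 46 uM) for 24 hrs before lytic HiBiT detection.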

| SMILES | Potency |
| --- | --- |
| COc1cc([C@@H](CC(=O)O)c2ccc(C)c(CN3C[C@@H](C)Oc4ccccc4S3(=O)=O)c2)cc2nnn(C)c12 | inactive |
| Nc1ncnc2c1ncn2[C@@H]1O[C@H](CO)C[C@H]1O | inactive |
| CN(C)C(=O)c1cc2cnc(Nc3ccc(N4CCNCC4)cn3)nc2n1C1CCCC1 | inactive |
| O=C(NNc1ccccc1)c1ccncc1 | inactive |
| C=CC(=O)Nc1cc(Nc2nccc(-c3cn(C)c4ccccc34)n2)c(OC)cc1N(C)CCN(C)C | 8.29 µM (active) |
| CCN(CCCOc1ccc2c(Nc3cc(CC(=O)Nc4cccc(F)c4)[nH]n3)ncnc2c1)CCOP(=O)(O)O | inactive |
| COc1ccc(CNC(=O)Nc2ncc([N+](=O)[O-])s2)cc1 | 18.6 µM (active) |

biological target: Calcium and integrin-binding protein 1 (Homo sapiens) (UniProt Q99828); assay: Primary qHTS for Identification of Calcium Integrin Binding Protein 1 (CIB1) Competitor (AID 1508620); details: CIB1-GST / FITC-alphaIIb peptide fluorescence polarization; series mostly up to 114 µM;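 further: GST tagged CIB1 binding a fluorescein labelled alphaIIb integrin peptide tracer; top concentration of the series differs between compounds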
In short: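 Fluorescence polarization competition: GST-tagged CIB1 (1 uM final) preincubated with compound 15 min at room temperature, then FITC-labelled alphaIIb peptide (100 nM final) added. After 15 min at room temperature, polarization read at Ex 480/Em 540.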

Sequence of Calcium and integrin-binding protein 1 (Homo sapiens) (Q99828 whole entry, looked up): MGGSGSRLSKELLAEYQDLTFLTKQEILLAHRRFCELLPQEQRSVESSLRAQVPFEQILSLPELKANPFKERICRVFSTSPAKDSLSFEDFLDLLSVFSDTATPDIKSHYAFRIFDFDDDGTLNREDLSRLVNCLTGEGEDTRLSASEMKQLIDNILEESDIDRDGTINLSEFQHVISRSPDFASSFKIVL

| SMILES | outcome |
| --- | --- |
| O=[N+]([O-])c1ccc(-[n+]2nc(-c3ccccc3)nn2-c2ccc(I)cc2)cc1 | inactive |
| COc1ccccc1NC(=O)Nc1ccc2ccccc2c1 | inactive |
| C=C(C)C(=O)OC1[C@@H]2C(=C)C(=O)O[C@@H]2C[C@@H](C)[C@@H]2C=CC(=O)[C@@]12C (some centres not stated) | inactive |
| CCC(C)n1cc(C)c2c(C(=O)NCc3c(C)cc(C)[nH]c3=O)cc(-c3ccc(N4CCNCC4)nc3)cc21 (configuration not stated) | inactive |
| CC(C)[C@@H](C)/C=C/[C@@H](C)[C@H]1CC[C@H]2C3=CC=C4C[C@@H](O)CC[C@]4(C)C3=CC[C@]12C | inactive |
| Cn1c(NC[C@@H](N)Cc2ccccc2)nc(-c2ccncc2)c(-c2ccc3ccccc3c2)c1=O | inactive |
| CC1(C)CC[C@]2(C(=O)OC3OC(CO)C(O)C(O)C3O)CC[C@]3(C)C(=CCC4[C@@]5(C)CC[C@H](OC6OC(C(=O)O)C(O)C(O)C6O)C(CO)(CO)C5CC[C@]43C)[C@@H]2C1 (some centres not stated) | inactive |
| Nc1ncnc2c1ncn2[C@@H]1O[C@H](CO)C[C@H]1O | inactive |
| CCOC(=O)c1cnn(-c2ccc(NC(=O)C(Cl)=C(Cl)Cl)cc2)c1C(F)(F)F | inactive |
| CC(=O)N1c2ccc(-c3ccc(C(=O)O)cc3)cc2C(Nc2ccc(Cl)cc2)CC1C (configuration not stated) | inactive |
| COc1ccc(C(=O)N(CCC(C)C)Cc2nc(C)c(C)n2Cc2ccccc2C)c(OC)c1 | inactive |
| O=C(Nc1ccc(F)cc1)N1CCc2ccccc2C1c1ccc(C(F)(F)F)cc1 (configuration not stated) | inactive |
| C[C@@H]1COCCN1c1cc(C2(S(C)(=N)=O)CC2)nc(-c2ccnc3[nH]ccc23)n1 (some centres not stated) | inactive |
| Cc1ccc(C(=O)N2CCN(c3ccc([N+](=O)[O-])cc3)CC2)cc1Cl | inactive |
| CN(C)C(=O)c1cc2cnc(Nc3ccc(N4CCNCC4)cn3)nc2n1C1CCCC1 | inactive |
| C=C1/C(=C/C=C2\CCC[C@]3(C)[C@@H]([C@H](C)/C=C/C(=O)C4CC4)CC[C@@H]23)C[C@@H](O)C[C@@H]1O | inactive |
| CC1OC2OC3C(OCC(O)C3O)OC(=O)C34CCC(C)(C)CC3C3=CCC5C6(C)CC(O)C(OC7OC(CO)C(O)C(O)C7OC7OCC(OC(=O)CC(C)(O)CC(=O)OC1C(OC1OCC(O)C(O)C1O)C2O)C(O)C7O)C(C)(CO)C6CCC5(C)C3(C)CC4O (configuration not stated) | inactive |
| CC(C)(C)c1ccc(-c2nc3ccccc3[nH]2)cc1 | inactive |
| COc1cc(O)c(C(=O)CCc2ccc(O)cc2)c(O[C@@H]2O[C@H](CO)[C@@H](O)[C@H](O)[C@H]2O)c1 | inactive |
| CCN1CCN(Cc2ccc(-c3cc4c(NC(C)c5ccccc5)ncnc4[nH]3)cc2)CC1 (configuration not stated) | inactive |
| CN1CCN(C(=O)c2ccc(Nc3nccc(-c4cccs4)n3)cc2Cl)CC1 | inactive |
| Cc1ccc2c(Nc3ccc(Cl)cc3)nccc2c1Nc1ncccc1-c1ncnc2nc[nH]c12 | inactive |
| Cc1ccc(C2(COC(=O)C(C)C)CO2)c(OC(=O)C(C)C)c1 (configuration not stated) | inactive |
| CC1(C)CC23[C@@H]4CC(=O)[C@@H]2COC(=O)[C@@H]3CC[C@H]41 | inactive |
| COc1cc2ncnc(Oc3cccc(NC(=O)Nc4cc(C(C)(C)C(F)(F)F)on4)c3)c2cc1OC | inactive |
| O=C(NNc1ccccc1)c1ccncc1 | inactive |
| CN(CCCNC(=O)c1ccc2nc3c(c(Cl)c2c1)CCCC3)Cc1ccccc1 | inactive |
| C=CC(=O)Nc1cc(Nc2nccc(-c3cn(C)c4ccccc34)n2)c(OC)cc1N(C)CCN(C)C | inactive |
| OCC(Cc1ccccc1)Nc1nc(Oc2ccc3c(c2)CCC3)nc2c1ncn2Cc1ccc(-c2ccccc2)cc1 (configuration not stated) | inactive |
| O=C(NC(NC(=S)Nc1ccc(F)c([N+](=O)[O-])c1)C(Cl)(Cl)Cl)C(c1ccccc1)c1ccccc1 (configuration not stated) | inactive |
